The full ranking holds about 35,000 sequences; the median of “fluorescence intensity (a.u.)” is about 10,000, and the highest 2% start at about 52,000. The entries come from a sample that favours the highest values as a whole.

Binding signal data for 47 sequences are collected here from publication PMC7819943, “Rice protein-binding microarrays: a tool to detect cis-acting elements near promoter regions in rice”.

In the assay the target is T1, OsWOX13 (Oryza sativa, UniProt Q5QMM3 1-267).
T1 sequence: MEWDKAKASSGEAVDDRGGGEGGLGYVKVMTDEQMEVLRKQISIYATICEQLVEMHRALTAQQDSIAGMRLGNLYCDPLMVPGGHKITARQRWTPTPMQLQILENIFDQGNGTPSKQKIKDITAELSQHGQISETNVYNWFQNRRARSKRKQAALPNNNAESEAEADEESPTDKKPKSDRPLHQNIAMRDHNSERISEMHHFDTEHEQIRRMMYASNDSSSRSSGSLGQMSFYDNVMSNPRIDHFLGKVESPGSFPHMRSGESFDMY
Nature of the assay: protein-binding microarray (RPBM); PBS, 2% BSA, 51.3 ng/ul salmon testes DNA, 50 uM zinc acetate, 200 nM TF, 25 C, 1 h; high values mean tight binding. The conditions noted are these: protein: recombinant; tags: N-terminal polyhistidine and DsRed monomer fusion (pET32a); label: CyDye5-dUTP incorporated in the synthesized complementary strand; 3' TTTTT single-stranded linker to array surface; dsDNA, one strand shown. The essentials: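 The binding signal is fluorescence intensity per array feature (arbitrary units). Readings came from an Axon 4000B scanner after a washed, 2% BSA-blocked, double-stranded custom Agilent array had been incubated for 1 h at 25 °C with 200 nM protein and 50 µM zinc acetate. The protein was a Ni–NTA-purified transcription factor fused N-terminally to polyhistidine and DsRed, expressed in E. coli BL21-CodonPlus.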
Regarding “GGCTTTCCAGTTGATAAATCAATCATCATCCCCTTGATCGCGGAGTCACCTAGTGCAG”, the binding signal is 8410 fluorescence intensity (a.u.).

On to “TATAAATTTAGTCAAATTTAAAGCAGTTTGATTTTGACCACGGAGTCACCTAGTGCAG”, for which the binding signal is 26800 fluorescence intensity (a.u.).

As to “ACGTTTAATTACGGGAAACCGGCTAAAACCCACCACACATCGGAGTCACCTAGTGCAG”, the binding signal was 6640 fluorescence intensity (a.u.).

“ATTTGTATAATTGGAACCATGCCATTCCAACACAACAAAACGGAGTCACCTAGTGCAG”: the binding signal is 6320 fluorescence intensity (a.u.).

Regarding “AAACTGATTGACGGTTTTCTTTCTAAAACTGATTTTCAGGCGGAGTCACCTAGTGCAG”, the binding signal was 43200 fluorescence intensity (a.u.).

On to “ATGCCATCCAATCAAGCCACGACGATCCACAGCCATAGTGCGGAGTCACCTAGTGCAG”, for which the binding signal is 11500 fluorescence intensity (a.u.).

For the sequence “CTTTTAAATGTAGTATAATTATATTATAACTAATAACTAGCGGAGTCACCTAGTGCAG”, the binding signal was 18300 fluorescence intensity (a.u.).

With “CGTAAACAAATAGGTCCAACATAATTTAACCTTCATAGAGCGGAGTCACCTAGTGCAG”, the binding signal is 5570 fluorescence intensity (a.u.).

Take “AGACGCATCTCCTCAATCATGCATCAACGTGCGTCATCTGCGGAGTCACCTAGTGCAG”: the binding signal was 3790 fluorescence intensity (a.u.).

Take “GTTGCATATCAATCATCAAGAATCTCTTCAGAAAGAGGAGCGGAGTCACCTAGTGCAG”: the binding signal is 14000 fluorescence intensity (a.u.).

Consider “GTTAAATTTAAACTTGTATATTTGTGAAGTGATACATCACCGGAGTCACCTAGTGCAG”, for which the binding signal is 17300 fluorescence intensity (a.u.).

Turning to “ACACAACTTGTTAATTTGACCTGTAGCCCCATCATGTACACGGAGTCACCTAGTGCAG”, the binding signal is 3150 fluorescence intensity (a.u.).

As for “ATTCATGAATATATGAAACCTGATTGCAAATGTGCAAATCCGGAGTCACCTAGTGCAG”, the binding signal is 4970 fluorescence intensity (a.u.).

As for “ATATTGATTGCATAAAGAAAGTTCGGTCCTGTTCACTTTGCGGAGTCACCTAGTGCAG”, the binding signal was 39900 fluorescence intensity (a.u.).

Regarding “TTTGATTGATGGCCATAAGTTGCCACACTTTGCCACACTTCGGAGTCACCTAGTGCAG”, the binding signal is 53800 fluorescence intensity (a.u.).

For the sequence “GCAAAATTGGTTTCATCAACTATTGAGTGGGTGTGCACTGCGGAGTCACCTAGTGCAG”, the binding signal was 9640 fluorescence intensity (a.u.).

Turning to “TGTTAGACTATGCCATCAATTGTAATTGTTGGTTCTGATGCGGAGTCACCTAGTGCAG”, the binding signal is 4250 fluorescence intensity (a.u.).

In the case of “TTGTAATTGATTGTGGCCCATCAACTATTGCCATCACTGGCGGAGTCACCTAGTGCAG”, the binding signal was 64900 fluorescence intensity (a.u.).

For the sequence “TGCCTAATTGTTGCCATTGATTTGTTAGCCACACCTTTGGCGGAGTCACCTAGTGCAG”, the binding signal is 40300 fluorescence intensity (a.u.).

Consider “TCAAATAATTAGAAGGGGTGAGACTTCGAATCCAAGTCGTCGGAGTCACCTAGTGCAG”, for which the binding signal is 14400 fluorescence intensity (a.u.).

Take “TAATTATTGAACACACTAATTAAGTATTACGATGCACCTCCGGAGTCACCTAGTGCAG”: the binding signal is 6340 fluorescence intensity (a.u.).

Regarding “AGAGGATTGATGAATGCAGCTGCAAGCACAGCACGCAGTACGGAGTCACCTAGTGCAG”, the binding signal is 13600 fluorescence intensity (a.u.).

Regarding “GGTGAATTGAATGGTTGATTGCCTATCTCATCTTCCGCAGCGGAGTCACCTAGTGCAG”, the binding signal is 64100 fluorescence intensity (a.u.).

Regarding “TGTGAATGTTGTGATTGAGGTGGTATCAGTATCATATCCGCGGAGTCACCTAGTGCAG”, the binding signal is 27000 fluorescence intensity (a.u.).

As for “TAATCTTGAATTATTGATTTATTTATGGCTTCAGCTTTCACGGAGTCACCTAGTGCAG”, the binding signal is 7480 fluorescence intensity (a.u.).

On to “GGTTAATTATGCGAAAGAGAATCTTAATCCCAGGGGCTTTCGGAGTCACCTAGTGCAG”, for which the binding signal was 17600 fluorescence intensity (a.u.).

As for “GATGCCATCTAATTTTAAATGATGATGTGGAGAAGAGAGTCGGAGTCACCTAGTGCAG”, the binding signal is 7100 fluorescence intensity (a.u.).

“TATAATTGATTATTTTAATTTCTTTTGCTATTAATAGTCACGGAGTCACCTAGTGCAG”: the binding signal was 64700 fluorescence intensity (a.u.).

For the sequence “CTCTAGTTGATGATGGAAATCATTGACAAGAACTATAGCACGGAGTCACCTAGTGCAG”, the binding signal is 22100 fluorescence intensity (a.u.).

For “TCCACAGATTGAGGAATCCGAGCAACAAATATCCTAGTAGCGGAGTCACCTAGTGCAG”, the binding signal was 11900 fluorescence intensity (a.u.).

“TTAGCTATCACAGACACAATCACACAACGATGGTAAAACACGGAGTCACCTAGTGCAG”: the binding signal was 6740 fluorescence intensity (a.u.).

As to “CATTATTTCACTTGATTAAATTGCTTTAACTTTTATTTAGCGGAGTCACCTAGTGCAG”, the binding signal is 15900 fluorescence intensity (a.u.).

“ATTATTGACAAAAGCATCTCGATATCTTATGGATTAATATCGGAGTCACCTAGTGCAG”: the binding signal is 4720 fluorescence intensity (a.u.).

“TTGAAATTGGAGATGATGTGACTGAAAAGTTGTGTGTGTACGGAGTCACCTAGTGCAG”: the binding signal is 21000 fluorescence intensity (a.u.).

Take “TTGGCGATTGATTGGGGAAAGGAAACTTTGCTAGGTCAATCGGAGTCACCTAGTGCAG”: the binding signal is 53500 fluorescence intensity (a.u.).

For “CTACAAAATTAAGCTGATAGCAACATCATTCACACATGGACGGAGTCACCTAGTGCAG”, the binding signal was 4120 fluorescence intensity (a.u.).

As to “CTCTCGATTGATTACCTAGTACTACTGCAATTCACATTGTCGGAGTCACCTAGTGCAG”, the binding signal was 52200 fluorescence intensity (a.u.).

“TTGATTAATTTATTTATAGTTTTGTGAAAGTTTGCGCCGTCGGAGTCACCTAGTGCAG”: the binding signal is 57900 fluorescence intensity (a.u.).

Take “CATGAATTGGAAGATTTGATGCACTGATACTCCATGAAGACGGAGTCACCTAGTGCAG”: the binding signal was 8060 fluorescence intensity (a.u.).

Turning to “TTGCAAAACTGGCTTAATTGATTCCATATTTCCATTCCACCGGAGTCACCTAGTGCAG”, the binding signal is 32200 fluorescence intensity (a.u.).

Take “ATCATGGCAAATGATTGAAACTTTGAAGTAACGTTGGTGCCGGAGTCACCTAGTGCAG”: the binding signal was 38800 fluorescence intensity (a.u.).

Regarding “AATCAACTAACTAATCATGGGATTAACCAAAACTAATTCTCGGAGTCACCTAGTGCAG”, the binding signal was 3800 fluorescence intensity (a.u.).

Turning to “ATTTGATTTGATCACAACACATTAGCTTGGTTGCTCCATGCGGAGTCACCTAGTGCAG”, the binding signal is 41800 fluorescence intensity (a.u.).

“TTTGATTGTTTCCATTTGCAATTTCTAAATACGAACCTGCCGGAGTCACCTAGTGCAG”: the binding signal is 57500 fluorescence intensity (a.u.).

Take “TGAAATTTCTCTTCATTTTGTTTTAAATCCTGGACAGACACGGAGTCACCTAGTGCAG”: the binding signal was 3370 fluorescence intensity (a.u.).

Regarding “TTATTAATTGATAAAATATAGAAATATTGATTTATTGTTTCGGAGTCACCTAGTGCAG”, the binding signal is 52500 fluorescence intensity (a.u.).

In the case of “CTGATGATTGGTCAGCAGAGAAGACAGGTGGGATATCGAGCGGAGTCACCTAGTGCAG”, the binding signal was 52900 fluorescence intensity (a.u.).
